# Screens: PubChem, The Scripps Research Institute Molecular Screening Center
# M1 ag parental: counter-screen for M1 agonists: effect in parental CHO-K1 cells | actives 0.48% (n = 360,000) | Fluo-8 calcium fluorescence; scaled to maximal ATP response, vehicle zero | activation, % at 3 µM; in the data active means activation above about 15%;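 further: untransfected CHO-K1 host cells lacking M1 receptor as counterscreen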
# CHRM1 PAM: human M1 muscarinic receptor positive allosteric modulators, primary screen, CHO-K1 cells, Fluo-8 calcium fluorescence, 1536-well; Muscarinic acetylcholine receptor M1 (Homo sapiens), P11229; CHO-K1 hM1, ACh EC20; 0% = ACh EC20, 100% = maximal ACh; activation, % at 3 µM; actives 0.088% (n = 360,000); AID 588819, 2011; in the data active means activation above about 19%, passing the limit was not always enough
# Target sequence (P11229 whole entry, looked up): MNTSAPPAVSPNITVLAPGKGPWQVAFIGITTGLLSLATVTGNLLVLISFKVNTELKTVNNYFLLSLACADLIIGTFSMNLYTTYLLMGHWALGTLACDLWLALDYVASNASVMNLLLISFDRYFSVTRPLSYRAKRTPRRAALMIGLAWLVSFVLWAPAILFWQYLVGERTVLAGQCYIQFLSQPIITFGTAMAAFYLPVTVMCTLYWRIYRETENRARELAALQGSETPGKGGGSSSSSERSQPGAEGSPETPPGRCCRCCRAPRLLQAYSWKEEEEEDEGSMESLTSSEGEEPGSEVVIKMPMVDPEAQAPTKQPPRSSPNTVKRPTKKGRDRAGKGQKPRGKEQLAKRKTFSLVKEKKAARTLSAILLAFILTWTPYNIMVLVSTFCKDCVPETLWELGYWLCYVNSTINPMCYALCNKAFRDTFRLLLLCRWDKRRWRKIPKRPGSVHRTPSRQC
# CHRM1 agonist: human M1 muscarinic receptor agonists, primary screen, Fluo-8 calcium fluorescence, CHO-K1 cells, HTS. Muscarinic acetylcholine receptor M1 (Homo sapiens), P11229. CHO-K1 hM1, agonist mode; 0% DMSO, 100% acetylcholine EC100. activation, % at 3 µM. actives 0.33% (n = 360,000). AID 588814, 2011;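 active means activation above the run's mean compound activation plus 3 SD, cut at about 16% in these data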;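 further: peak over basal fluorescence ratio within a 140 s kinetic read after compound addition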
# M1 PAM parental: nonselective calcium activators in parental CHO-K1 cells, primary screen, counter-screen for M1 PAM project, cell-based, Fluo-8 calcium fluorescence, full deck, 1536-well. ATP EC20; 0% at ATP EC20, 100% at ATP max. activation, % at 3 µM. actives 0.02% (n = 360,000). AID 602247, 2012;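 active means activation above the run cutoff, the mean activation of all test compounds plus 3 SD, cut at about 40% in these data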;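 further: peak over basal fluorescence ratio in a 140 s read after ATP addition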
# CHO-K1 Ca antag: counter-screen for M1 antagonists: effect in parental CHO-K1 cells | ATP-induced calcium, Fluo-8 fluorescence | inhibition, % at 3 µM | actives 0.6% (n = 360,000) | AID 602250;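 active means inhibition above a per-plate cutoff, the plate's mean sample inhibition plus 3 SD, cut at about 24% in these data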;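 further: 0% = DMSO plus EC80 ATP and 100% = DMSO alone without ATP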
# M1 antag: human M1 muscarinic receptor antagonists, primary screen, CHO-K1 cells, Fluo-8 calcium fluorescence, 1536-well | Muscarinic acetylcholine receptor M1 (Homo sapiens), P11229 | actives 1.3% (n = 360,000) | inhibition, % at 3 µM | CHO-K1 hM1, ACh EC80 antagonist | AID 588852, 2011;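 active means percent inhibition above its own plate's cutoff, namely the mean of that plate's compound wells plus 3 SD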;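 further: peak over basal fluorescence ratio during 140 s after agonist addition; 0% = ACh EC80 plus DMSO and 100% = DMSO alone without agonist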
# * hit, by the source's call. A selection: hits, their analogues and other compounds. The true share with any hit is near 2.3%.
SMILES,M1 ag parental,CHRM1 PAM,CHRM1 agonist,M1 PAM parental,CHO-K1 Ca antag,M1 antag
O=C(NCC1CCCO1)C1CCN(C2CCN(C(=O)CC3CCCC3)CC2)CC1 (stereo not drawn),-0.4,5.5,-13.2,-18.9,27.3*,8.8
CN(C)S(=O)(=O)c1cccc(CSCc2cccc(S(=O)(=O)N(C)C)c2)c1,17.7*,-13.4,1.7,-29.5,50.3*,37.5*
CCc1nc(SCC(=O)c2cccs2)c2oc3ccccc3c2n1,0.5,-8.8,-1.6,-8.4,26.2*,20.8
CC(=O)Nc1ccc(N2C(=O)c3cccc4c(O)ccc(c34)C2=O)cc1,40.6*,-32.0,98.0*,-23.2,21.4,38.9*
CC1(C)CC(=O)C(C=Nc2ccc(NC3=C(C#N)C(=O)CC(C)(C)C3)cc2)=C(O)C1,0.3,8.2,-13.6,21.7,-7.1,-5.2
N#CC(C(N)=O)=C1CCCCC1,0.7,4.8,-1.4,4.3,-4.9,-15.1
O=S1(=O)N=C(N2CCc3ccccc3C2)c2ccccc21,0.7,-16.2,-5.0,-3.4,2.2,36.4*
CN(C)S(=O)(=O)c1ccc(NC(=O)c2cc(-c3cccs3)nc3ccccc23)cc1,5.8,-15.6,-1.1,-6.3,10.2,41.7*
CC(C)CCOc1ccc(C(=O)NN2C(=O)NC3(CCCCC3)C2=O)cc1,7.0,4.0,2.4,9.2,-10.9,-6.0
CCCNC(=O)N1CCN(C(c2ccccc2)c2ccccc2)CC1,-0.4,6.2,-5.1,12.3,-8.5,-8.8
Cc1nc(SCc2cccnc2)[nH]c(=O)c1C,0.1,8.4,-0.8,-5.7,-3.6,-12.6
Cc1ccc(S(=O)(=O)N2CCOCC2)cc1NC(=O)COc1ccc(C(=O)c2ccccc2)cc1,16.3*,-19.6,1.5,-5.5,5.3,36.7*
O=C(Nc1ccc(Cl)cn1)c1ccc(-c2ccc(Cl)c(Cl)c2)o1,0.5,7.6,-1.8,10.2,4.9,-6.0
CCOC(=O)c1sc(NC(=O)c2ccc(S(=O)(=O)N(CC)CC)cc2)nc1C,0.7,3.5,-0.9,0.2,0.8,-3.0
CCN(CC)CCN(C)Cc1nc(C(c2ccccc2)c2ccccc2)no1,0.3,-29.6,-8.4,6.3,-4.8,74.7*
CSc1ccccc1NC(=O)c1ccccc1,16.1*,8.3,-3.9,10.0,-0.1,-10.8
CCc1nc2c(OCCOc3ccccc3)cccn2c1N(C)C(=O)c1ccc(C)cc1,-0.2,-31.7,-9.3,-10.3,-1.3,43.6*
CN1C(=O)c2cccc3c(N(C)C)ccc(c23)C1=O,22.5*,2.5,13.5,8.8,9.2,-3.9
O=C(Nc1ccc(OC(F)(F)F)cc1)Nc1cccc([N+](=O)[O-])c1,16.4*,-13.7,1.7,-0.7,23.3,33.6
NS(=O)(=O)c1ccc(N2CCN(C(=O)C3COc4ccccc4O3)CC2)nc1 (stereo not drawn),0.2,5.8,2.4,-26.8,13.2,-9.1
Cc1ccccc1C(=O)NNC1CC(=O)N(c2ccc3c(c2)OCCO3)C1=O (stereo not drawn),0.1,-6.6,-1.8,-15.9,27.6*,11.3
C=CCN(Cc1nc(-c2ccccc2)no1)C(=O)c1ccco1,-0.2,1.6,-7.8,4.6,-9.8,-1.0
S=C(Nc1ccccc1Cl)NC1CCN(Cc2ccccc2)CC1,0.7,0.2,1.1,-0.9,7.9,-3.9
Cc1ccc(OCC(O)CNCc2ccc(F)cc2)cc1 (stereo not drawn),2.2,3.6,-2.0,8.9,0.3,-1.0
COc1cccc(NC(=O)Nc2nc(SC(C)(C)C)ns2)c1,18.8*,-14.8,6.0,-6.6,24.3*,37.0*
